The values below come from PubChem BioAssay (NCATS).

Results filed as inconclusive are left out. A number with no mark means an inactive call. Active and inactive are the calls of the source. Unless noted, the call rests on the fitted dose curve; in most records, active means well fitted curve in the direction sought with a large enough effect; inconclusive means small, poorly fitted or top-dose-only effect, or another doubt; inactive means no such curve, though single readings can be large; an effect the other way counts as inactive or inconclusive.

Assay [1] deals with Luciferin 4-monooxygenase (Photinus pyralis) (UniProt P08659). In words: Biochemical firefly luciferase enzyme assay for NPC (AID 624030).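 Further: purified P. pyralis luciferase at 10 nM with luciferin and ATP substrate; 0% = DMSO and -100% = full luciferase inhibition by PTC124 control; nearly all actives have a fitted effect of over 70% in size.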 In a few lines: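 Counter-screen for direct inhibition of the luciferase enzyme by approved-drug library compounds, run at 10 nM enzyme in 50 mM Tris acetate (final). Luminescence was read within 5 min of enzyme-buffer addition and normalized to PTC124 versus DMSO (0%).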
Chain of Luciferin 4-monooxygenase (Photinus pyralis) (P08659 whole entry, looked up): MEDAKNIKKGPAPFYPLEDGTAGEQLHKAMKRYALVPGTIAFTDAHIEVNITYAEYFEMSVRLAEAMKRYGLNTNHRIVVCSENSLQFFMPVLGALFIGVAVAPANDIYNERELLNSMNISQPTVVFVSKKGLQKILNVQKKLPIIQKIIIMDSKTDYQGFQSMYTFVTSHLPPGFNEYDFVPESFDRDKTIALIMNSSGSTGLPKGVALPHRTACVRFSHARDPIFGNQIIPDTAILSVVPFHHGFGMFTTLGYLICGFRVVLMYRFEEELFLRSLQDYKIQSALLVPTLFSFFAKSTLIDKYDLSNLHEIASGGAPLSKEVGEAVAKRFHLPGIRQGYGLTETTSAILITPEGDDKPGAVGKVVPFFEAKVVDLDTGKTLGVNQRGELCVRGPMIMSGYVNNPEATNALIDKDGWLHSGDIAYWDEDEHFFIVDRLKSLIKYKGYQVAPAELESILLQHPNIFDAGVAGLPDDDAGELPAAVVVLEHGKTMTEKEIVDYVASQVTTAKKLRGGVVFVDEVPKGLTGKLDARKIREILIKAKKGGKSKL

Assay [2] is described as follows: S16 Schwann cell PMP22 intronic element firefly luciferase assay (AID 624032). Further: nearly all actives have a fitted effect of over 30% in size. Further: potency means the concentration at half of the fitted maximal effect. The method in brief: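 Rat S16 Schwann cells stably carrying a PMP22 intronic element-driven Fluc reporter were seeded overnight, then exposed to compounds for 24 h at 37 °C. Luminescence was normalized to PTC124 (positive control) and DMSO (0% activity).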
Assay [3] can be described thus: S16 Schwann cell PMP22 intronic element beta-lactamase assay (AID 624044; calls by dose curve;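 further: 0% = DMSO and -100% = potassium clavulanate positive control; nearly all actives have a fitted effect of over 15% in size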). The note with it: S16 rat Schwann cells, PMP22 element beta-lactamase FRET, 24 h; ratio activity, negative = inhibition: at 38.3 µM (top of the series) unless noted. The method in brief:
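Rat S16 Schwann cells with beta-Lac driven by a PMP22 intronic element, compound-treated 24 h at 37 °C. LiveBLAzer FRET B/G read: 460 nm normalized to potassium clavulanate vs DMSO; 535 nm FRET as viability; concentration-effect curves classified.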

A short description of assay [4]: S16 Schwann cell viability assay (CellTiter-Glo assay) (AID 624031). Further: nearly all actives have a fitted effect of over 70% in size. Further: potency means the concentration at half of the fitted maximal effect. The method in brief: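 CellTiter-Glo ATP luminescence counter-screen in untransfected S16 rat Schwann cells, 24h compound exposure at 37 degree Celsius after overnight seeding (500-750 cells/well); response scaled between cell-free wells and DMSO (0% activity), curves classed by r2 and magnitude.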
A general note: ATP-based viability assays read luminescence as a measure of living cells.

As for `S=C1SCN(Cc2ccccc2)CN1Cc1ccccc1`, the Potency entry in assay [1] is “inactive”. For the same compound, the Potency in assay [2] is 14.4 µM (active). The ratio activity, negative = inhibition in assay [3] was -11.2%.
As for `NC(=S)N=Nc1ccc(NN=C(N)N)cc1`, the Potency in assay [4] was 10.2 µM (active). Further, the Potency entry in assay [2] was “inactive”. The ratio activity, negative = inhibition in assay [3] is -3.68%.
`CC1CCC(NC(=O)N(CCCl)N=O)CC1` (configuration not stated): the Potency result in assay [4] and in assay [2] was “inactive” each time.
As for `CCOC(=O)C1=C(COCCN)NC(C)=C(C(=O)OC)C1c1ccccc1Cl` (configuration not stated), the Potency result in assay [1] and in assay [2] was “inactive” throughout. Moreover, the ratio activity, negative = inhibition in assay [3] was -3.48%.
As to `CCN(CC)CCC(=O)N1c2ccccc2Sc2ccc(C(F)(F)F)cc21`, the Potency entry in assay [1] and in assay [4] was “inactive” in each case. Further, the Potency in assay [2] was 14.4 µM (active). In assay [3], the ratio activity, negative = inhibition was -1.58%.
Regarding `C[C@]12CCC(=O)C[C@@H]1CC[C@@H]1[C@@H]2CC[C@]2(C)C=CC[C@@H]12`, the Potency result in assay [1], in assay [4] and in assay [2] was “inactive” each time. The ratio activity, negative = inhibition in assay [3] is 4.94%.
For `N#Cc1ccc2c(c1)N(CCCN1CCC(O)CC1)c1ccccc1S2`, the Potency entry in assay [1] and in assay [4] was “inactive” throughout. Besides, in assay [3], the ratio activity, negative = inhibition was -13.2%.
